Reference: PubChem BioAssay AID2685 (National Center for Advancing Translational Sciences (NCATS), 2010)
Screen size: about 320,000 compounds; about 2,100 (0.66%) were called active. Another 53% or so got no clear call; they are omitted. The call rests on the fitted dose curve; in most records, active means well fitted inhibition curve with a large enough effect in the signal ratio, with a control signal flat (not every such curve was filed as active); inconclusive means small, poorly fitted or top-dose-only effect, or effect the other way, or a change in a side signal; inactive means flat fitted curve, though single readings scatter; the % refers to the signal ratio. The list comes from a sample in which actives are over-represented; it also holds similar structures and randomly drawn compounds.

assay: qHTS Assay for Lipid Storage Modulators in Drosophila S3 Cells; details: BODIPY lipid droplet fluorescence, 18-24 h, cells fed with added oleic acid; cell number change: measured here: cell count max response; series mostly up to 46.1 µM; lipid storage change, negative = inhibition: at the top concentration;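 on cell number change: cells counted by Cell Tracker Red CMTPX staining in the red channel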; on lipid storage change, negative = inhibition: on the % scale 0 is the no-effect control and ±100 the full control effect
How it was run: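 Laser-scanning cytometry quantifies lipid droplet accumulation (500–530 nm total intensity; droplet/cell object ratio) in oleic acid-fed (400 uM added) Drosophila S3 cells treated with a concentration series. 20 uM Triacsin C defined 100% inhibition.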
Potency means the concentration at half of the fitted maximal effect.

| SMILES | lipid storage change, negative = inhibition | cell number change | Potency | outcome |
| --- | --- | --- | --- | --- |
| COc1ccccc1NS(=O)(=O)c1ccc2[nH]c(=O)[nH]c2c1 | – | -22.3% | – | inactive |
| COc1ccc(C(=O)/C=C/c2ccc(O)cc2)cc1 | 1.73% (inactive) | -17.3% | – | – |
| COc1ccc(S(=O)(=O)NC(C)C(=O)Nc2ccccc2F)cc1 (configuration not stated) | 11.5% (inactive) | 4.07% | – | – |
| COc1ccc(C2C(C#N)=C(N)OC3=C2C(=O)CC(C)(C)C3)cc1Cn1nc(C)c([N+](=O)[O-])c1C (configuration not stated) | 9.69% (inactive) | 4.05% | – | – |
| Cc1c(C(=O)N/N=C/C(C)C)[nH]c2ccc([N+](=O)[O-])cc12 | 1.18% (inactive) | -4.9% | – | – |
| O=C(Nc1nc(-c2cccs2)cs1)c1ccc([N+](=O)[O-])o1 | – | -9.47% | 2.06 µM (active) | – |
| CC(C)CC(NC(N)=O)C(=O)NCc1ccc(Cl)cc1 (configuration not stated) | -1.44% (inactive) | 6.23% | – | – |
| O=C(N/N=C/c1cccc([N+](=O)[O-])c1)c1ccc(Br)cc1 | -16.9% (inactive) | 0.144% | – | – |
| Cc1cc(=O)oc(C)c1C(=O)NCCCN1CCN(c2ccc(F)cc2)CC1 | 9.77% (inactive) | 2.43% | – | – |
| O=C(CCC(=O)NNC(=O)COc1ccc(Br)cc1)NCc1ccccc1 | – | 6.5% | – | inactive |
| CCCCN(C(=O)c1ccccc1OCc1ccc(F)cc1)c1c(N)n(CCC)c(=O)[nH]c1=O | – | -14.3% | – | inactive |
| O=S(=O)(NCC(c1cccs1)N1CCc2ccccc2C1)c1ccccc1 (configuration not stated) | -15.3% [at 0.0737 µM] (inactive) | 2.02% | – | – |
| CCCCC(O)(CCCC)C(=O)NN(C(=O)OCC)c1ccccc1 | -7.04% (inactive) | 11.1% | – | – |
| CN(/N=C/c1cc(Cl)ccc1O)C1=NS(=O)(=O)c2ccccc21 | – | 12.6% | 3.66 µM (active) | – |
| CCC1CN(C(=O)N2CCC(C(=O)NCc3ccccc3C)CC2)c2ccccc2O1 (configuration not stated) | – | -0.59% | 3.66 µM (active) | – |
| CN(CCc1ccccn1)Cc1ccc(Cl)cc1 | -4.59% (inactive) | 7.49% | – | – |
| CC(=O)Nc1ccc(NC(=O)C(C)OC(=O)CCC(=O)c2ccc(F)cc2)cc1 (configuration not stated) | 2.38% (inactive) | 8.99% | – | – |
| COc1cc(/C=N/NC(=O)COc2ccc(-n3cnnn3)cc2)ccc1OCC(N)=O | 7.09% (inactive) | 7.43% | – | – |
| Cc1ccccc1NC(=O)C(C)Sc1nnc(-c2ccncc2)n1CC1CCCO1 (configuration not stated) | – | 3.95% | 2.31 µM (active) | – |

| SMILES | lipid storage change, negative = inhibition | cell number change | Potency | outcome |
| --- | --- | --- | --- | --- |
| COCCOC(=O)c1c(NC(=O)COC(=O)c2ccc(C)o2)sc(C(N)=O)c1C | -24.5% (inactive) | -10.2% | – | – |
| CC(C)CCNC(=O)CN(Cc1ccco1)C(=O)c1snc(C(N)=O)c1N | 7.91% (inactive) | 8.95% | – | – |
| O=C(Nc1cccc(O)c1)c1ccccc1 | – | – | – | inactive |
| COc1ccc(/C=C(\C#N)C(=O)NCc2ccccc2)cc1 | 3.79% (inactive) | -4.49% | – | – |
| Cc1cccn2c(CN3CCCC(c4ccccc4)C3)c(C(=O)N3CCOCC3)nc12 (configuration not stated) | -8.42% (inactive) | -15.3% | – | – |
| N#Cc1ccc(OCC(=O)Nc2nc(-c3cccnc3)cs2)cc1 | 12.5% (inactive) | -1.13% | – | – |
| COc1cc(C(=O)Oc2ccc(C(=S)N3CCOCC3)cc2)cc(OC)c1OC | -15.9% (inactive) | -0.493% | – | – |
| COCC(C)n1c(C)cc(C(=O)COC(=O)CN=C2NS(=O)(=O)c3ccccc32)c1C (configuration not stated) | -7.81% (inactive) | 10.7% | – | – |
| CCOC(=O)C(=O)NC(C)CCc1ccccc1 (configuration not stated) | -6.25% (inactive) | -12.3% | – | – |
| O=C(O)Cn1cc(C(=S)N2CCOCC2)c2ccccc21 | – | -0.629% | 23.1 µM (active) | – |
| COc1ccc(S(=O)(=O)N2CCOC2CNC(=O)C(=O)NCC(C)C)cc1 (configuration not stated) | 23.8% (inactive) | -19.7% | – | – |
| CCOc1ccc(NS(=O)(=O)c2c(C)nc3sccn3c2=O)cc1 | -7.04% (inactive) | -0.288% | – | – |
| Oc1ccc(C[C@H]2CNCCN2CC2(c3ccccc3)CC2)cc1 | -18.7% (inactive) | 19.8% | – | – |
| O=C(Cc1ccc(Cl)cc1)NNC(=O)C1CC=CCC1C(=O)O (configuration not stated) | – | – | 18.4 µM (active) | – |
| CN(C)S(=O)(=O)c1cccc(C(=O)NCCOC(=O)c2cc(F)c(F)cc2Cl)c1 | – | 5.13% | – | inactive |
| CCOC(=O)C1CCCCN1Cc1ccc(C(F)(F)F)cc1 (configuration not stated) | – | -25.6% | 6.51 µM (active) | – |
| O=C(c1ccc(CS(=O)Cc2ccccc2Cl)o1)N1CCN(c2ccccn2)CC1 (configuration not stated) | – | – | – | inactive |
| Cc1cc(=O)n2nc(N3CCCC3C(=O)NCCCN3CC(C)CC(C)C3)sc2n1 (configuration not stated) | – | -13.9% | 5.17 µM (active) | – |
| CCN(CC)CCC(c1ccc(N(C)C)cc1)c1c(OC)cc(OC)c2c(-c3ccccc3)cc(=O)oc12 (configuration not stated) | 6.17% (inactive) | -6.71% | – | – |

| SMILES | lipid storage change, negative = inhibition | cell number change | Potency | outcome |
| --- | --- | --- | --- | --- |
| Nc1ccc(C(=O)N/N=C/c2c[nH]c3ccccc23)cc1 | 9.89% (inactive) | 14.6% | – | – |
| CC(C)N(C(=S)Nc1cccc(C(F)(F)F)c1)C(C)c1ccccn1 (configuration not stated) | 0.651% (inactive) | – | – | – |
| Cc1ccc(OCc2nnc(NC(=O)OCC(C)C)s2)c(C)c1 | – | – | – | inactive |
| COc1ccc([N+](=O)[O-])cc1NC(=S)NC(C)=O | -18.5% (inactive) | 0.615% | – | – |
| O=C(O)CSc1nnc(-c2cccnc2)n1Cc1ccccc1 | 7.76% (inactive) | 0.309% | – | – |
| O=C(Cc1ccccc1)NN1C(=O)C2C3C=CC([C@@H]2C1=O)C31CC1 (some centres not stated) | -2.59% (inactive) | -3.77% | – | – |
| Nc1ncc(-c2ccc([N+](=O)[O-])cc2)cn1 | 10.8% (inactive) | 12.5% | – | – |
| CCOc1ccc(NC(=O)C2CCCN2S(=O)(=O)c2ccc(OCC)cc2)cc1 (configuration not stated) | – | 9.72% | 0.651 µM (active) | – |
| COc1cc(NC(=O)c2ccco2)c(C(=O)O)cc1OC | 9.63% (inactive) | 5.35% | – | – |
| CN(C(=O)c1ccc(NC(=O)C2CC=CCC2C(=O)O)cc1)c1ccccc1 (configuration not stated) | -13.4% (inactive) | 2.31% | – | – |
| CCc1ccc2[nH]c3nc(SCC(=O)NCC4CCCO4)nnc3c2c1 (configuration not stated) | -11.3% (inactive) | 8.06% | – | – |
| COc1ccc(C(CCN(Cc2ccc(OC)c(OC)c2)C(C)=O)C(C)C)cc1 (configuration not stated) | – | -13.5% | 0.82 µM (active) | – |
| COc1ccc(N2CCN(C(=O)c3ccc4c(=O)n(CCc5ccc(OC)c(OC)c5)c(=O)[nH]c4c3)CC2)cc1 | -2.58% (inactive) | -0.645% | – | – |
| COc1ccc(CN(CC(=O)NC2CCCC2)C(=O)CCC(=O)Nc2cc(C)on2)cc1 | 6.13% (inactive) | 2.01% | – | – |
| COc1cccc(/C=N/NC(N)=S)c1OS(=O)(=O)c1ccccc1 | -5.43% (inactive) | -16.4% | – | – |
| CC(=O)N1N=C(c2ccncc2)OC12CCCCCC2 | 5.71% (inactive) | 5.48% | – | – |
| COc1ccc(NC(=O)c2cc(Cl)ccc2Cl)c([N+](=O)[O-])c1 | 18.3% (inactive) | -6.66% | – | – |
| OCCCNc1cc(-c2ccnc(Nc3cccc(Cl)c3)n2)ccn1 | – | -20.1% | 6.51 µM (active) | – |
